What all share (experiment): DAPPL (digital affinity profiling via proximity ligation, sequencing); 10 mM Tris-HCl pH 7.5, 50 mM NaCl, 1 mM DTT, 4% glycerol, room temperature, 30 min; GST-TFs on glutathione beads, 16-mer random dsDNA library, 0.1% formaldehyde crosslink after washing; high values mean tight binding
For one test, the target named is T1, FLI1 (Homo sapiens, UniProt Q01543 1-452).
T1 sequence: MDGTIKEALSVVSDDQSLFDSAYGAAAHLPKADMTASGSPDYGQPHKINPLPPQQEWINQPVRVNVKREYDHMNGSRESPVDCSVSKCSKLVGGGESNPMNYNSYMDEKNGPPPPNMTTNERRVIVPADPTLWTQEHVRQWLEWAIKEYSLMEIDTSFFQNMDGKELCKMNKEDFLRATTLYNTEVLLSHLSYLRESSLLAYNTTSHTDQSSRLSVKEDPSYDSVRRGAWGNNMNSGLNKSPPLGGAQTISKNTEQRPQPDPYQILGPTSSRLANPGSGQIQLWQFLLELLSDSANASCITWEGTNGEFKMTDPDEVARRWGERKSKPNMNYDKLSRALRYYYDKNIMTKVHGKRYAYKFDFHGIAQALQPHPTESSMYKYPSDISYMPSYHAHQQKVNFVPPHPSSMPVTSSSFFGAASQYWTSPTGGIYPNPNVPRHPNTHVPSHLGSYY
Conditions: protein: recombinant; tags: N-terminal GST; dsDNA, one strand shown. In short, it runs like this:
(§1)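 After expression in yeast as GST fusions, human transcription factors were bound to glutathione beads, DNA-barcoded and mixed with a tag-only sample. The pools were incubated with 200 nmole of a 16-mer random double-stranded DNA library in Tris/NaCl/DTT/glycerol buffer (30 min, room temperature), washed and crosslinked with 0.1% formaldehyde. Proximity ligation with BsaI/T4 ligase ran for 1 h at 37 °C, before PCR amplification and sequencing on an Illumina NextSeq500. Binding signal is a hexamer's read frequency for a factor divided by its frequency for the tag-only sample.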

The target in the next test is T2, ELK1 (Homo sapiens, UniProt P19419 1-428).
T2 sequence: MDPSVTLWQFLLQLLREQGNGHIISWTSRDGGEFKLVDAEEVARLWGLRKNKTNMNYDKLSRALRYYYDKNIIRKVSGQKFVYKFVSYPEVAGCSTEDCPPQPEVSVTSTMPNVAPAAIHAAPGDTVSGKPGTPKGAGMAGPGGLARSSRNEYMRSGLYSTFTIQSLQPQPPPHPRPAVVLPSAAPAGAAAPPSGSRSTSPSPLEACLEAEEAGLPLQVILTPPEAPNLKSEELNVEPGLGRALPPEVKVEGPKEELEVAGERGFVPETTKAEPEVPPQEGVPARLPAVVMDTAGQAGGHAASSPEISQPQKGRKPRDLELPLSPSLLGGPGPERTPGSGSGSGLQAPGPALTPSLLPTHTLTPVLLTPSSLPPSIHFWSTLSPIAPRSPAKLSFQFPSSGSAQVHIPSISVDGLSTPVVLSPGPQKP
To be noted: protein: recombinant; tags: N-terminal GST; dsDNA, one strand shown. Summed up:
as §1

The target of the next test is T3, GABPA (Homo sapiens, UniProt Q06546 1-454).
T3 sequence: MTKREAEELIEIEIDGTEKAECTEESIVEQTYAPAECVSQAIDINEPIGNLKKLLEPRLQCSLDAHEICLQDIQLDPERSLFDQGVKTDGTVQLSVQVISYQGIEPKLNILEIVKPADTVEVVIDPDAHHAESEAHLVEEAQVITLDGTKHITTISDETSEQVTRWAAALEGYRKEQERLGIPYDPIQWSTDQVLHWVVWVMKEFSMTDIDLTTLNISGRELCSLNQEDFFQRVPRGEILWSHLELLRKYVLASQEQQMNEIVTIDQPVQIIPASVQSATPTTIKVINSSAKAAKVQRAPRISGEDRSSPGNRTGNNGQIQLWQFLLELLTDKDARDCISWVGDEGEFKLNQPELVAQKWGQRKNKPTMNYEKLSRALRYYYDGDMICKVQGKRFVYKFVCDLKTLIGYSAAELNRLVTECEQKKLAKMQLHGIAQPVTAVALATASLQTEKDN
To be noted: protein: recombinant; tags: N-terminal GST; dsDNA, one strand shown. Summed up: as §1

The next test has as its target T4, ERG (Homo sapiens, UniProt P11308 1-479).
T4 sequence: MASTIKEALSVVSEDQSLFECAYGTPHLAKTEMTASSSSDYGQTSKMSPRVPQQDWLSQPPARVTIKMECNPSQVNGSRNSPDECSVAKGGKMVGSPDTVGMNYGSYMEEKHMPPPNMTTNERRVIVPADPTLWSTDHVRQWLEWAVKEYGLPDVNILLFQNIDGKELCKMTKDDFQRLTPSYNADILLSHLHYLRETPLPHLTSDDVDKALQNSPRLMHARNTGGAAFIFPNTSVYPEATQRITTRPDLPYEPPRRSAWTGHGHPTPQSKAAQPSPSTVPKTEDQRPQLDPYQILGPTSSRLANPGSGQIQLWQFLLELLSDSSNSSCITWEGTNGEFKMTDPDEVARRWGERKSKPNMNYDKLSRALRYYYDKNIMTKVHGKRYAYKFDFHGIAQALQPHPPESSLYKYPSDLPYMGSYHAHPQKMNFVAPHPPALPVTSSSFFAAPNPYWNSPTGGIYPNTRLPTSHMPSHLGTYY
Conditions: protein: recombinant; tags: N-terminal GST; dsDNA, one strand shown. Summed up:
as §1

The next test deals with ELF1 (Homo sapiens, UniProt P32519 1-619). Conditions: protein: recombinant; tags: N-terminal GST; dsDNA, one strand shown. In short, it runs like this: as §1
ELF1, sequence (P32519 whole entry): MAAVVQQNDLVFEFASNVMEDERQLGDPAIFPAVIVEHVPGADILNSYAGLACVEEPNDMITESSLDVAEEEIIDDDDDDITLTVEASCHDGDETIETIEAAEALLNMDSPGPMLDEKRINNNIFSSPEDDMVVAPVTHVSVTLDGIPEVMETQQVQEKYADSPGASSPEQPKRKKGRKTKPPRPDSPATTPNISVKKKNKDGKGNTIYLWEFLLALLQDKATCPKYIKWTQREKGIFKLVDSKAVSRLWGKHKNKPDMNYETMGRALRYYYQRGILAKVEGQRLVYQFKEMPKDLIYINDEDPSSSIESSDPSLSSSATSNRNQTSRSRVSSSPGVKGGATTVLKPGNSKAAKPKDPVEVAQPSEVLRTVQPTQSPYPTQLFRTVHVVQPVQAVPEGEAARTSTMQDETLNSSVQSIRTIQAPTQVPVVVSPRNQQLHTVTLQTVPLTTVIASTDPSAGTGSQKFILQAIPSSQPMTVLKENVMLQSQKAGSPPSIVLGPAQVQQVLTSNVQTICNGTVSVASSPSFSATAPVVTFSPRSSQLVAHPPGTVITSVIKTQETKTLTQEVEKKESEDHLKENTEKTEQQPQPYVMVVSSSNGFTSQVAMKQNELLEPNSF
In the next test the target is T5, EHF (Homo sapiens, UniProt Q9NZC4 1-300).
T5 sequence: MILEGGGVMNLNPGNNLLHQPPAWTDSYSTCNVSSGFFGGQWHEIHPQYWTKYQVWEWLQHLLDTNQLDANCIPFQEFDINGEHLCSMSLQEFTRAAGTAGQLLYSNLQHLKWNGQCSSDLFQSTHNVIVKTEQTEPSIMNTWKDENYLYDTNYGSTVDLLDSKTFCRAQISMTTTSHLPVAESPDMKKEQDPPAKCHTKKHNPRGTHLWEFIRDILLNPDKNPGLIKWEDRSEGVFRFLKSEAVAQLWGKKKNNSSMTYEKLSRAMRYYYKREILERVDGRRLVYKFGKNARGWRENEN
To be noted: protein: recombinant; tags: N-terminal GST; dsDNA, one strand shown. In short, it runs like this: as §1

Another test concerns the target SPI1 (Homo sapiens, UniProt P17947 1-270). Conditions: protein: recombinant; tags: N-terminal GST; dsDNA, one strand shown. Summed up:
as §1

The target of the next test is SPIB (Homo sapiens, UniProt Q01892 1-262). To be noted: protein: recombinant; tags: N-terminal GST; dsDNA, one strand shown. Summed up:
as §1

The target of another test is T6, ELK3 (Homo sapiens, UniProt P41970 1-407).
T6 sequence: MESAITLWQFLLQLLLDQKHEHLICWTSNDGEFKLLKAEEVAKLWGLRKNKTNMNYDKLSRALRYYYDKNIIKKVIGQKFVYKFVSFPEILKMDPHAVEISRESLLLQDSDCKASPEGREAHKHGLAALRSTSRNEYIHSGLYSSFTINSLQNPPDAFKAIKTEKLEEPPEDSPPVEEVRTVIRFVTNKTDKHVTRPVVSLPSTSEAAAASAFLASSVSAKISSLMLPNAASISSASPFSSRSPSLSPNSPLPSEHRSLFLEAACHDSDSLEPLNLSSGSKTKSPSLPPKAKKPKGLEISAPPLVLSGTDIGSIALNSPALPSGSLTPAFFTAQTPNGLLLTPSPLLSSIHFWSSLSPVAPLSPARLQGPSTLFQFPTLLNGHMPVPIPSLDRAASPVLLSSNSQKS
Conditions: protein: recombinant; tags: N-terminal GST; dsDNA, one strand shown. In short, it runs like this: as §1

The target in a further test is T7, FEV (Homo sapiens, UniProt Q99581 1-238).
T7 sequence: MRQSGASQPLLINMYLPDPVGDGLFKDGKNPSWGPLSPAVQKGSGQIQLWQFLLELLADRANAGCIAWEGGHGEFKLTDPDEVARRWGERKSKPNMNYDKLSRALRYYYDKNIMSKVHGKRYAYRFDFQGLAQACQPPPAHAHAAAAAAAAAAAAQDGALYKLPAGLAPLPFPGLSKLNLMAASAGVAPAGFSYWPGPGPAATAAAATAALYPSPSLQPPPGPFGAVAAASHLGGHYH
To be noted: protein: recombinant; tags: N-terminal GST; dsDNA, one strand shown. In short, it runs like this:
as §1

The target in another test is ETV5 (Homo sapiens, UniProt P41161 1-510). Conditions: protein: recombinant; tags: N-terminal GST; dsDNA, one strand shown. Summed up: as §1
ETV5, sequence (P41161 whole entry): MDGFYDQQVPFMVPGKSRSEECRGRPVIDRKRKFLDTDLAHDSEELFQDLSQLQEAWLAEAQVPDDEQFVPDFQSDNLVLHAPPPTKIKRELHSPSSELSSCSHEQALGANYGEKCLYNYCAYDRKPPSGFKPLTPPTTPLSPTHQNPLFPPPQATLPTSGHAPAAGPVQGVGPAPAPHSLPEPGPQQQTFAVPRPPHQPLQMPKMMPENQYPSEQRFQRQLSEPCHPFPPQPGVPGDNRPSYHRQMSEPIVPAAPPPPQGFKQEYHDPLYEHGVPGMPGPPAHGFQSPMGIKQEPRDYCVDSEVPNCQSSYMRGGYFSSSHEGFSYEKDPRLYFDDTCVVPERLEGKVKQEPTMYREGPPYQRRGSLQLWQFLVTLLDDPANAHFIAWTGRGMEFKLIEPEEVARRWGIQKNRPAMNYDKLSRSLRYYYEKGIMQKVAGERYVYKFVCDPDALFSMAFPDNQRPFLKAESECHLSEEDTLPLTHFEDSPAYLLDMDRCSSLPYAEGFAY
The target of a further test is HSF1 (Homo sapiens, UniProt Q00613 1-529). Conditions: protein: recombinant; tags: N-terminal GST; chain copies: 3; dsDNA, one strand shown. In short, it runs like this: as §1
HSF1, sequence (Q00613 whole entry): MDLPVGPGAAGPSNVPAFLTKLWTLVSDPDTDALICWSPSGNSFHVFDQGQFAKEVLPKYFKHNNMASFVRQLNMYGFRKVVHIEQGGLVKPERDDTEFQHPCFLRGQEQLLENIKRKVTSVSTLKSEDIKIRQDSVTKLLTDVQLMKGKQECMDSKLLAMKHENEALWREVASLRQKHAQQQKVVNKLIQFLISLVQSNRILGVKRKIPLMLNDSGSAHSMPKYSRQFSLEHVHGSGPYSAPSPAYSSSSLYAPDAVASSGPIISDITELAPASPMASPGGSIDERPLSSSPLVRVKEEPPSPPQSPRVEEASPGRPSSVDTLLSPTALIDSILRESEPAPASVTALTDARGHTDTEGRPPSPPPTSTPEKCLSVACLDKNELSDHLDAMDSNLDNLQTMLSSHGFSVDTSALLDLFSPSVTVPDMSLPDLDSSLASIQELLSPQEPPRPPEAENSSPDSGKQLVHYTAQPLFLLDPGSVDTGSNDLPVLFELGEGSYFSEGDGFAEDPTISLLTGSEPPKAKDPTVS
A further test concerns the target T8, SPIC (Homo sapiens, UniProt Q8N5J4 1-248).
T8 sequence: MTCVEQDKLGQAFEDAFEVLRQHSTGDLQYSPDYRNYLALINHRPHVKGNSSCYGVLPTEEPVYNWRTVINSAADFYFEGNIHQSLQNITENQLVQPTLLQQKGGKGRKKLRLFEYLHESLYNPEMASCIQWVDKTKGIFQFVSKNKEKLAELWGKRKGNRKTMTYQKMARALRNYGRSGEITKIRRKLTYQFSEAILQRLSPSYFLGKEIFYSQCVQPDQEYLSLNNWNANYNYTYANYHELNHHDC
Conditions: protein: recombinant; tags: N-terminal GST; dsDNA, one strand shown. Summed up:
as §1

A further test addresses ELF4 (Homo sapiens, UniProt Q99607 1-663). Conditions: protein: recombinant; tags: N-terminal GST; dsDNA, one strand shown. In short, it runs like this:
as §1

The target of another test is T9, ELK4 (Homo sapiens, UniProt P28324-2 1-405).
T9 sequence: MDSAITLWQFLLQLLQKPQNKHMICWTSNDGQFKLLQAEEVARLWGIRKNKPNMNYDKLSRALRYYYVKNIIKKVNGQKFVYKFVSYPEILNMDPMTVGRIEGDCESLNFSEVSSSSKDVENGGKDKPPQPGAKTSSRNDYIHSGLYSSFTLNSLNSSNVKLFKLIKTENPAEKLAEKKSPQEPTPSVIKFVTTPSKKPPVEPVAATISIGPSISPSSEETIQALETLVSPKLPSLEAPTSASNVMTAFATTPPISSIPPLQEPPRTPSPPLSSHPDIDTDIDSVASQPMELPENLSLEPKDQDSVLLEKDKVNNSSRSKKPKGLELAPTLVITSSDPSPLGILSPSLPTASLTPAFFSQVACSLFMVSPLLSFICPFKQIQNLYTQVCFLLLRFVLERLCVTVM
To be noted: protein: recombinant; tags: N-terminal GST; dsDNA, one strand shown. Summed up:
as §1

In the next test the target is T10, ETV2 (Homo sapiens, UniProt O00321 1-342).
T10 sequence: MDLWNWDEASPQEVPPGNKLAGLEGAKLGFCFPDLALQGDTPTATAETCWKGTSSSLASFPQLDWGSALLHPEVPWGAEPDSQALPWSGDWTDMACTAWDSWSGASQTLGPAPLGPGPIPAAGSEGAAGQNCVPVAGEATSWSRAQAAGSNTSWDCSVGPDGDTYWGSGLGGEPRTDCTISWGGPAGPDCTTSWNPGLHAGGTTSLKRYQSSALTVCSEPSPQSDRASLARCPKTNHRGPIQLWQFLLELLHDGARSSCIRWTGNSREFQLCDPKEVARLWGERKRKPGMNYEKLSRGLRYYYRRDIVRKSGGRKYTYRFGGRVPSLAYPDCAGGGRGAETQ
Conditions: protein: recombinant; tags: N-terminal GST; dsDNA, one strand shown. Summed up:
as §1

The next test deals with T11, ELF3 (Homo sapiens, UniProt P78545 1-371).
T11 sequence: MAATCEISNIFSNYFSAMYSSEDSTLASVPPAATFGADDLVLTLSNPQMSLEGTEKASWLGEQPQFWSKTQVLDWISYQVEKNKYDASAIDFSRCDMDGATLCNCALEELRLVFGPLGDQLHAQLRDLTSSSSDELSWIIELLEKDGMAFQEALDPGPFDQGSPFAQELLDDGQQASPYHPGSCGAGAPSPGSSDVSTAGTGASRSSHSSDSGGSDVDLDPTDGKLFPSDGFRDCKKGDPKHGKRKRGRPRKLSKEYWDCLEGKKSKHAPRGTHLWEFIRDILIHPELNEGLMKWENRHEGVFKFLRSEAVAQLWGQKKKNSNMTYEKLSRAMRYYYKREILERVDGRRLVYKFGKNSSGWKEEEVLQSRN
To be noted: protein: recombinant; tags: N-terminal GST; dsDNA, one strand shown. Summed up: as §1

The next test concerns the target CRX (Homo sapiens, UniProt O43186 1-299). To be noted: protein: recombinant; tags: N-terminal GST; dsDNA, one strand shown. Summed up: as §1
Another test addresses ETV1 (Homo sapiens, UniProt P50549 1-477). To be noted: protein: recombinant; tags: N-terminal GST; dsDNA, one strand shown. Summed up: as §1

ETV1, sequence (P50549 whole entry): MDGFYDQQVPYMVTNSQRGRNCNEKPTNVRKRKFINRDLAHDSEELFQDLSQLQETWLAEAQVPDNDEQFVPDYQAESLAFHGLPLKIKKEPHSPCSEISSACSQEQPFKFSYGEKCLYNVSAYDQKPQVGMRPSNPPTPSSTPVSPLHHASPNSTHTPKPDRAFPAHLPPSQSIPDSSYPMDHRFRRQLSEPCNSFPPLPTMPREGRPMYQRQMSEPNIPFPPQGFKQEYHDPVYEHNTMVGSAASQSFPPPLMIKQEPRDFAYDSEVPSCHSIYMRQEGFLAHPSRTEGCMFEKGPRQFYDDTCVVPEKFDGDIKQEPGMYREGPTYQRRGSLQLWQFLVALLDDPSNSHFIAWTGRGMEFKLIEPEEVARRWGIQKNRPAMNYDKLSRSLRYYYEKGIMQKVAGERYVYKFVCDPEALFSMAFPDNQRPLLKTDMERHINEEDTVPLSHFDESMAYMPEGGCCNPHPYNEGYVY
SPIB, sequence (Q01892 whole entry): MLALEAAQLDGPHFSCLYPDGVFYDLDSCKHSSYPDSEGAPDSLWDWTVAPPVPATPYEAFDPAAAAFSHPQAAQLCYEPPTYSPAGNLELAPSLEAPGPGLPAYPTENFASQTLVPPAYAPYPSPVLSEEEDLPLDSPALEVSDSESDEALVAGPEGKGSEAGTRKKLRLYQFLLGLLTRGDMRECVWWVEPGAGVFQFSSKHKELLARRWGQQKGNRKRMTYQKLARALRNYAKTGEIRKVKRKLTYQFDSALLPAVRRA
ELF4, sequence (Q99607 whole entry): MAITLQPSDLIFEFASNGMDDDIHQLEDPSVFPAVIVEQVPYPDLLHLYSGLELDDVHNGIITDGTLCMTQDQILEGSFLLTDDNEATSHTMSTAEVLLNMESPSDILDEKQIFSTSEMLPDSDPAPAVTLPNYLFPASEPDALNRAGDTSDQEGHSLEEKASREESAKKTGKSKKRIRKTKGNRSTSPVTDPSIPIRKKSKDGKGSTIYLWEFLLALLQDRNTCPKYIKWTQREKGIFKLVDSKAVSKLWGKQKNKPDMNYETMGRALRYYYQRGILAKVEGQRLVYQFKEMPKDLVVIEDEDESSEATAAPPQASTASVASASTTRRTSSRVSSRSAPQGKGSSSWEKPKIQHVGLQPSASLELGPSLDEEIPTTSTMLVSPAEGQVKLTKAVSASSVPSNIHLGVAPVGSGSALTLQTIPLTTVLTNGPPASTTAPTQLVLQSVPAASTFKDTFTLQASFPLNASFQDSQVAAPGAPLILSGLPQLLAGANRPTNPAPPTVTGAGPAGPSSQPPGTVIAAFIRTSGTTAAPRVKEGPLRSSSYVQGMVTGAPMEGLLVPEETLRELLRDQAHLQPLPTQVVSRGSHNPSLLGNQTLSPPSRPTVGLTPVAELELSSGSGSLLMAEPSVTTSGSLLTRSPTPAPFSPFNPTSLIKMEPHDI
CRX, sequence (O43186 whole entry): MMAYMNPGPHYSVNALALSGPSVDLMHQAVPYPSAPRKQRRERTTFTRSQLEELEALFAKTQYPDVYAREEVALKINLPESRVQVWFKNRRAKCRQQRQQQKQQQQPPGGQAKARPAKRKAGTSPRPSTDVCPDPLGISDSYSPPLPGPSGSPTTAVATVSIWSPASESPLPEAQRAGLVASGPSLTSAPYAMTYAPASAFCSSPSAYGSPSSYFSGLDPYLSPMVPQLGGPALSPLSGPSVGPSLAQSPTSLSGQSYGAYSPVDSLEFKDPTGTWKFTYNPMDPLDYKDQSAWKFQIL

For the sequence TATCCC, the binding signal with FLI1 was 1.63 fold enrichment (6-mer frequency, TF over GST control); with ELK1, 1.65 fold enrichment (6-mer frequency, TF over GST control); in the test with GABPA, 1.53 fold enrichment (6-mer frequency, TF over GST control); with ERG, 1.58 fold enrichment (6-mer frequency, TF over GST control); with ELF1 it was 1.57 fold enrichment (6-mer frequency, TF over GST control); with EHF, 1.52 fold enrichment (6-mer frequency, TF over GST control). Besides, the binding signal is 1.36 fold enrichment (6-mer frequency, TF over GST control) with SPI1; 1.54 fold enrichment (6-mer frequency, TF over GST control) in the test with SPIB; 1.56 fold enrichment (6-mer frequency, TF over GST control) with ELK3; 1.59 fold enrichment (6-mer frequency, TF over GST control) with FEV; 1.64 fold enrichment (6-mer frequency, TF over GST control) with ETV5; 1.61 fold enrichment (6-mer frequency, TF over GST control) with HSF1. Moreover, the binding signal with SPIC is 1.6 fold enrichment (6-mer frequency, TF over GST control); with ELF4, 1.54 fold enrichment (6-mer frequency, TF over GST control); in the test with ELK4, 1.64 fold enrichment (6-mer frequency, TF over GST control); in the test with ETV2, 1.44 fold enrichment (6-mer frequency, TF over GST control); with ELF3 it was 1.83 fold enrichment (6-mer frequency, TF over GST control); in the test with CRX, 2.22 fold enrichment (6-mer frequency, TF over GST control). The binding signal with ETV1 was 1.39 fold enrichment (6-mer frequency, TF over GST control).
